# GLS inhibitor – inhibitors of human glutaminase (GLS); O94925; GLS enzymatic activity, qHTS titration; Potency, µM (titrated, usually from 45.5 µM), for the others: at the top dose activity change, negative = inhibition, actives largely listed as inhibitors; 410,000 compounds, 0.21% hits; AID 624170; note: % is set by controls: 0 for no effect and ±100 for the full control effect
#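 Glutamate formation by hKGA was monitored fluorometrically using coupled glutamate oxidase, HRP and Amplex Red. Substrate was added as 1 mM L-glutamine solution; incubation was 30 min at RT after an initial read.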
# HP1b chromo inh – blocks HP1-beta chromodomain binding to methylated histone tails. P83916. Potency, µM (highest dose often 114 µM), for inactives: at the top dose activity change, negative = inhibition, most hits filed as inhibitors. 390,000 compounds, 0.56% hits. AlphaScreen HP1-beta / biotin-H3K9me3 peptide binding; note: nearly all actives have a fitted effect of over 70% in size
# Target sequence (P83916 whole entry, looked up): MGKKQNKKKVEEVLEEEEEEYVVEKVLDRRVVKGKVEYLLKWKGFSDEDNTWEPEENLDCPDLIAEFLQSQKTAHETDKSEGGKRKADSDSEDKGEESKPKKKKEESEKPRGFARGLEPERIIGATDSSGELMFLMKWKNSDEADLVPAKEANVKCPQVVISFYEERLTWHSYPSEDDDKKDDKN
#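 Compound inhibition of the preformed complex between 50 nM HP1-beta and 50 nM biotinylated H3K9me3 peptide was read by AlphaScreen. Buffer was PBS pH 7.4 with 0.01% Tween-20. Incubations ran 30 min at room temperature, with 10 ug/mL donor/acceptor beads.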
# BAZ2B inh – blocks human BAZ2B; AID 504333; Q9UIF8; AlphaScreen BAZ2B-H3K14Ac peptide displacement; 360,000 compounds, 4.4% hits; Potency, µM (highest dose often 114 µM), inactives show at the highest dose activity change, negative = inhibition, hits mostly inhibitors; note: % is set by controls: 0 for no effect and ±100 for the full control effect; nearly all actives have a fitted effect of over 60% in size
#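 Complex of BAZ2B and biotin-H3K14Ac (50 nM apiece) forms over 30 min at RT, then faces library compounds up to 110 uM for another 30 min; AlphaScreen beads added, 20 min dark incubation, luminescence read.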
# G9a block – G9a (human) methyltransferase inhibition; G9a H3K9 monomethylation, AlphaScreen, 2 h; Potency, µM (top dose mostly 102 µM), for inactives: top-dose activity, negative = inhibition, usual class: inhibitors; 350,000 compounds, 8.8% hits; note: % is set by controls: 0 for no effect and ±100 for the full control effect; nearly all actives have a fitted effect of over 75% in size
# Target sequence (Q96KQ7 913-1193 limits assumed): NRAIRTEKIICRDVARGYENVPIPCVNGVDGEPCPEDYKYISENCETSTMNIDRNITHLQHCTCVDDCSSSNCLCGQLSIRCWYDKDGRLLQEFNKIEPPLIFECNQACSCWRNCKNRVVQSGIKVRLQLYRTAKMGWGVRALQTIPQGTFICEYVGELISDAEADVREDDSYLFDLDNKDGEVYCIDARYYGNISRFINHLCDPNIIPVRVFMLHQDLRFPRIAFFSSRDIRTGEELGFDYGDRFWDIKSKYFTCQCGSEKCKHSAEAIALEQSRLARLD
#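 Compounds were preincubated with 20 nM G9a for 15 min, after which biotinylated H3K9 peptide (500 nM) and SAM (20 uM) started a 2 h room-temperature reaction. Monomethylated product was quantified by antibody-based AlphaScreen chemiluminescence.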
# JMJD2A Tudor – blocks the human JMJD2A Tudor domain; AID 504339; AlphaScreen JMJD2A-Tudor / H3K4me3 peptide binding; 390,000 compounds, 4.4% hits; O75164; Potency, µM (highest dose often 114 µM), for inactives: top-dose activity change, negative = inhibition, usual class: inhibitors; note: % is set by controls: 0 for no effect and ±100 for the full control effect; nearly all actives have a fitted effect of over 50% in size
# * marks the source's active call; other numbers are inactive results; ? = inconclusive; · = no result shown; [ ] = remark or other dose. Shown are actives, neighbours in structure and some others; about 10% of the full set was active somewhere. Calls come from the whole dose curve; as a rule, active = well fitted curve in the direction sought with a large enough effect; inconclusive = small, poorly fitted or top-dose-only effect, or another doubt; inactive = no such curve, though single readings can be large; an effect the other way counts as inactive or inconclusive. Potency is the fitted concentration of half-maximal effect.
SMILES,GLS inhibitor,HP1b chromo inh,BAZ2B inh,G9a block,JMJD2A Tudor
S=c1[nH]c2ccccc2n1CCOc1ccccc1,-10.2%,-24.2%,11.7%,·,?
CC(C)=C[C@@H]1C[C@H](C)[C@H]2CC[C@H](C)c3c(O)c(O)c(C)c1c32,?,?,56.2µM*,6.3%[0.501 µM],39.8µM*
COC(=O)Cn1c(=O)oc2ccc(C)cc21,0.0%,-14.1%,-0.1%,-30.2%,31.6µM*
CCOC(=O)c1c(-c2ccccc2)oc2ccc(O)c(CN3CCCC3)c12,·,10.0%,-30.2%,44.7µM*,-10.5%
COc1ccc(CCNC(=O)CSCc2ccc([N+](=O)[O-])cc2)cc1,2.5%,28.0%,0.6%,27.4%[59 µM],-11.4%
CCOc1ccccc1C(=O)Nc1cc2c(cc1N1CCOCC1)n(C)c(=O)n2C,10.0%,-10.5%,?,-16.3%[59 µM],-21.6%
CCNc1nc(NCC)n2c(SCC(=O)Nc3ccc(OC)c(OC)c3)nnc2n1,19.2%,4.5%,-24.8%,-1.7%,-19.2%
COc1ccc(/C=N/NC(=O)c2cccnc2)cc1CN1CCCc2ccccc21,?,44.7µM*,39.8µM*,?,35.5µM*
COc1ccc(N2CCN(C(=O)CSc3nc4[nH]ncc4c(=O)n3-c3cccc4ccccc34)CC2)cc1,-9.9%,-5.5%,-32.8%,39.8µM*,-34.1%
O=C(C1CCCN(Cc2ccccc2C(F)(F)F)C1)N1CCCCC1 (centres undefined),0.7%,?,50.1µM*,5.01µM*,3.55µM*
CC(C)=CCc1c2c(c(O)c3c(=O)c4c(oc13)-c1cc(O)c(O)cc1OC4C=C(C)C)C=CC(C)(C)O2 (centres undefined),3.7%,?,·,·,35.5µM*
Cc1cc(C)n2c(=S)[nH]nc2n1,?,8.91µM*,39.8µM*,1.12µM*,?
CC(C)c1ccc(NC(=O)c2cccn2-c2nnc(N3CCCCC3)s2)cc1,-11.1%,-14.4%,?,-40.9%[59 µM],-28.2%
COc1cccc(OCc2cc(C(=O)NCc3ccc4c(c3)OCO4)no2)c1,-3.9%,12.9%[57 µM],-16.3%,-11.2%,3.6%
Cc1nc2c(S(=O)(=O)c3ccccc3)cnn2c(C)c1C,-10.3%,29.0%,-13.6%,4.2%,2.2%
O=C(NCCNC1CCC(c2ccccc2)CC1)c1ccc(F)cc1 (centres undefined),-7.9%,?,25.1µM*,?,5.62µM*
CC(N)C(=O)NC(C(=O)N1CCCC1C(=O)NC(c1ccccc1)c1ccccc1)C(C)C (centres undefined),14.6%,22.8%,-2.8%,8.5%[2.33 µM],89.1µM*
Cc1cccc(C)c1-n1c(C)cc(/C=N/NC(=O)CSc2ncccn2)c1C,5.6%,?,44.7µM*,16.8%[59 µM],50.1µM*
Cn1c(N)c(C(=O)COC(=O)C(Cc2ccccc2)NC(=O)c2ccccc2)c(=O)n(C)c1=O (centres undefined),-10.5%,35.0%,-15.6%,8.9%,4.1%[57.1 µM]
Cc1ccc(CN2C(=O)C3CCCN3c3ccc(S(=O)(=O)N4CCOCC4)cc32)cc1 (centres undefined),·,·,-5.6%,12.6µM*,·
COC(=O)c1ccc2nc(-c3cccc(Br)c3)c(Cc3ccccc3OC)n2c1,-3.7%,·,·,·,·
O=C(OCC(=O)N1CCN(C(=O)c2ccco2)CC1)c1cc(-c2ccc(Cl)c(Cl)c2Cl)nc2ccccc12,?,14.4%,-6.0%,79.4µM*,-13.4%[57.1 µM]
O=C(c1cccc(F)c1)N1CCC(N2CCCCCC2)CC1,-0.2%,?,56.2µM*,22.4µM*,2.24µM*
CCCn1c(=N)n(CC(=O)C(C)(C)C)c2ccccc21,1.8%,21.2%,?,-21.0%[12.7 µM],-30.8%[11.4 µM]
CC(COS(N)(=O)=O)Cc1ccc(C(F)(F)F)cc1 (centres undefined),-11.3%,55.3%,3.8%,-7.2%,-2.1%
SMILES,GLS inhibitor,HP1b chromo inh,BAZ2B inh,G9a block,JMJD2A Tudor
C/C(=N\NC(=S)Nc1cccc(C)c1)c1ccco1,1.8%,?,-7.7%,·,?
CCc1ccccc1NC(=O)C1NC(=O)CC1c1ccccc1 (centres undefined),-1.2%,41.2%,-1.4%,19.3%,-1.4%
CC(C)OC(=O)CN1C(=O)S/C(=C/c2ccc(N3CCCCC3)o2)C1=O,24.5%,-13.8%,?,?,?
CCOC(=O)c1c(S(=O)(=O)N2CCCC(C(=O)Nc3cccc(Cl)c3)C2)c(C)n(C)c1C (centres undefined),-0.8%,4.3%,-1.8%,-18.6%[59 µM],-31.3%
O=C(CSc1nc2ccccc2o1)N/N=C/c1ccccc1,-3.9%,54.8%,-18.3%,-39.8%[59 µM],8.5%[57.1 µM]
Cc1cc(C)cc(OCCCn2ccnc2)c1,-0.4%,26.9%,?,·,-26.9%
Cc1ccc(-n2c(COc3ccccc3)n[nH]c2=S)cc1,?,16.3%,-20.2%,7.94µM*,-35.1%
Cc1ccc(C(=O)OC(C)C(=O)N(C)C2CCCCC2)cc1S(=O)(=O)N1CCCCC1 (centres undefined),-2.4%,43.8%,8.7%,-1.5%[59 µM],-6.1%
O=C(CCCN1C(=O)/C(=C/c2ccc(F)cc2)SC1=S)Nc1ccc(C(=O)O)cc1,3.2%,·,·,·,·
COc1ccc(C(=O)NCCS(=O)(=O)NCc2ccco2)cc1,-4.1%,28.3%,-19.4%,?,-18.9%
CCSc1nnc(NC(=O)c2ccccn2)s1,-23.5%,61.1%,6.31µM*,?,8.91µM*
N#Cc1nc(-c2ccc(OCc3ccccc3Cl)cc2)oc1NCCCn1ccnc1,·,·,65.2%,?,·
COc1ccc(C(=O)NC(=S)NNC(=O)c2ccco2)cc1,10.7%,17.3%,17.8%,-7.9%[12.7 µM],-8.4%
CCOc1ccc(CCNC(=O)c2ccc3c(c2)N(Cc2ccccc2F)C(=O)c2ccccc2S3=O)cc1OCC (centres undefined),-6.9%,10.9%,?,-9.1%[59 µM],-24.9%
Oc1ccc(O)c2c1C1c3ccccc3C2c2ccccc21,·,·,39.8µM*,3.55µM*,·
Oc1ccc(Nc2ccc3ccccc3c2)cc1,14.1µM*,?,·,·,39.8µM*
CCOc1cccc(C(=O)Nc2ccc(N3CCCC3)cc2)c1,-2.0%,-9.8%,-32.3%,3.55µM*,?
CN1CC(C(=O)O)Cc2c1ccc1ccccc21 (centres undefined),20.4%,23.7%,-33.0%,20µM*,-16.9%
COCCCn1c(=S)[nH]c2sc3c(c2c1=O)CCCS3,10.3%,27.2%,?,4.47µM*,-17.6%
COc1cccc(C(=O)NCCS(=O)(=O)NCc2ccco2)c1,5.4%,20.3%,-23.3%,20µM*,-4.6%
Cc1ccc(-n2c(N)c(C(=O)N3CCN(C)CC3)sc2=S)cc1,-4.1%,?,-24.3%,2µM*,?
O=C(N/N=C/c1ccncc1)c1cccc(NC(=O)c2ccc(Cl)cc2)c1,1.0%,?,-4.3%,15.8µM*,-28.8%
Cc1ccc(N2CC(C(=O)Nc3nnc(SCCC4OCCO4)s3)CC2=O)cc1C (centres undefined),0.7%,26.4%,-8.6%,-10.2%[12.7 µM],-14.4%
COc1ccc(N2CCN(C(=O)c3c(Cl)cnn3C)CC2)cc1,35.1%,8.7%,-0.7%,39.8%,-12.4%
COc1cc(C(=O)Nc2ccc3c(c2)N(C2CCCC2)C(=O)c2ccccc2S3)cc(OC)c1OC,9.9%,4.4%,-11.2%,0.4%[59 µM],-24.7%
